The list is not random: actives were taken first. Their share in the collection is about 19%.
TGFb inhibitor: qHTS for Inhibitors of TGF-b; HepG2 CAGA-GFP TGF-b/SMAD3 reporter, GFP fluorescence, 18 h; TGF-beta stimulated, 500 pg/mL final; Potency, µM (highest dose often 46.1 µM), without a hit: at the top dose activity, negative = inhibition, hits mostly inhibitors; 410,000 compounds, 1.2% hits; further: potency means the concentration at half of the fitted maximal effect; on the % scale 0 is the no-effect control and ±100 the full control effect; nearly all actives have a fitted effect of over 65% in size
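HEPG2 CAGA-GFP cells (1000/well, DMEM with 1% FBS) were pre-incubated 2 h at 37 degrees C, given compound by pin tool, then stimulated with TGF-beta at 500 pg/mL final for 18 h before per-cell GFP fluorescence imaging.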
DT40 TDP1 no CPT: qHTS for Inhibitors of human tyrosyl-DNA phosphodiesterase 1 (TDP1): qHTS in cells in absence of CPT. DT40 Tdp1-/- hTDP1 cells, no CPT, ATP luminescence, 48 h. Potency, µM (titrated, usually from 46.2 µM), for inactives: at the highest dose activity change, negative = growth inhibition, usual class: inhibitors. 420,000 compounds, 15% hits; further: potency means the concentration at half of the fitted maximal effect; on the % scale 0 is the no-effect control and ±100 the full control effect; nearly all actives have a fitted effect of over 55% in size
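Growth of hTDP1-complemented DT40 Tdp1-knockout cells is measured by ATP luminescence after at least 48 hr compound exposure at 37 °C, with DMSO substituting for the 20 nM CPT used in the parallel screen.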
IL1B secr inh: qHTS for Inhibitors of Inflammasome Signaling: IL-1-beta AlphaLISA Primary Screen; AID 743279, 2014; 360,000 compounds, 4.7% hits; activity change, % at 57.5 µM; THP-1 LPS/ATP IL-1B secretion, AlphaLISA, 16 h; hits give low values; in the data active means activity change below about -50%; inconclusive means mostly about -30% to -49%; further: on the % scale 0 is the no-effect control and ±100 the full control effect
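Secreted IL-1B measured by AlphaLISA bead assay after 16 h compound exposure of THP-1 cells; compounds (final up to 57.5 uM) added 1 h before LPS (250 ng/mL) and ATP (1.25 mM) stimulation; lower signal means less secretion.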
HepG2 tox: qHTS for Inhibitors of TGF-b: Cytotox Counterscreen; HepG2 CAGA-GFP viability, ATP luminescence, 18 h; Potency, µM (titrated, usually from 46.1 µM), for the others: top-dose activity change, negative = cytotoxicity, actives largely listed as cytotoxic; 410,000 compounds, 0.76% hits; further: potency means the concentration at half of the fitted maximal effect
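HepG2 CAGA-GFP cells (1000/well, DMEM with 1% FBS) received compound, then TGF-beta at 500 pg/mL final, and were incubated 18 hours at 37 degrees C. Viability was read by CellTiter-Glo luminescence. Media-only wells were set as complete cell-killing and DMSO as no toxicity.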
S-ASM inh: Inhibitors of Secretory Acid Sphingomyelinase (S-ASM): qHTS; Sphingomyelin phosphodiesterase (Homo sapiens), P17405; placental ASM, HMU-PC fluorogenic substrate, 60 min; Potency, µM (top dose mostly 57.5 µM), for the others: top-dose activity change, negative = inhibition, hits mostly inhibitors; 340,000 compounds, 0.006% hits; further: potency means the concentration at half of the fitted maximal effect
Target sequence (P17405 47-631 limits assumed): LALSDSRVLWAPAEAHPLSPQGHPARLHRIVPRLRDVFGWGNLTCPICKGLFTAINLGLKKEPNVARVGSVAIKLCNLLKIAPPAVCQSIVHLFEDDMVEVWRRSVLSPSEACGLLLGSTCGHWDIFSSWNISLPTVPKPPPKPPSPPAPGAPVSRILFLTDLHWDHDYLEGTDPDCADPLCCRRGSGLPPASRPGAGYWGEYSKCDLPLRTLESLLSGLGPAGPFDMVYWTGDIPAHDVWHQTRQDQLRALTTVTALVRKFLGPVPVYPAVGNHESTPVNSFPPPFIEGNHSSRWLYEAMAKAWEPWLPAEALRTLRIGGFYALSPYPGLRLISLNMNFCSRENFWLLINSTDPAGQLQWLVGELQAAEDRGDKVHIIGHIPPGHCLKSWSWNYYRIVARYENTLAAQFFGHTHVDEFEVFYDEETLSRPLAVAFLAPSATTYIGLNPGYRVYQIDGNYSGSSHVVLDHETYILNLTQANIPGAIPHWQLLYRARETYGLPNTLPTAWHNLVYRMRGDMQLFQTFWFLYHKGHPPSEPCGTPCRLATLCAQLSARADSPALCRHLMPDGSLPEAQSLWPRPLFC
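Steps: dispense placental human ASM, pin compound, wait 10 min at room temperature, add HMU-PC0 substrate at 9 uM final, incubate 60 min at 37 °C, add stop solution raising pH to 10, read fluorescence.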
TDP1 cell CPT: qHTS for Inhibitors of human tyrosyl-DNA phosphodiesterase 1 (TDP1): qHTS in cells in presence of CPT | AID 686979, 2013 | Potency, µM (doses to about 46.2 µM), without a hit: at the top dose activity change, negative = growth inhibition, usual class: inhibitors | chicken DT40 Tdp1-/-;hTDP1 cells + 20 nM CPT, ATP luminescence, 48 h | 420,000 compounds, 12% hits; further: potency means the concentration at half of the fitted maximal effect; on the % scale 0 is the no-effect control and ±100 the full control effect; nearly all actives have a fitted effect of over 55% in size
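Chicken DT40 Tdp1-/- cells complemented with human TDP1, 400 cells/well, exposed to compounds plus 20 nM camptothecin for at least 48 h at 37 C; viability read as ATP content by CellTiter-Glo luminescence.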
The depositor's hits bear a star. Unless noted, the call rests on the fitted dose curve; in most records, active means well fitted curve in the direction sought with a large enough effect; inconclusive means small, poorly fitted or top-dose-only effect, or another doubt; inactive means no such curve, though single readings can be large; an effect the other way counts as inactive or inconclusive.

How did COc1ccccc1CN1CCC(n2nccc2NC(=O)CCCc2ccccc2)CC1 do in these assays?
TGFb inhibitor: -29%; DT40 TDP1 no CPT: inconclusive; IL1B secr inh: inconclusive; HepG2 tox: -27%; S-ASM inh: 3%; TDP1 cell CPT: 15µM*

How did O=C(Nc1ccccn1)c1ccc(C(=O)Nc2ccccn2)cc1 do in these assays?
TGFb inhibitor: -4%; DT40 TDP1 no CPT: 4%; IL1B secr inh: 11; HepG2 tox: 3%; S-ASM inh: -9%; TDP1 cell CPT: -10%

How did CCOC(=O)c1c(NC(=O)CSc2nc3ccc(C)cc3[nH]2)sc2c1CC(C)(C)NC2(C)C do in these assays?
TGFb inhibitor: inconclusive; DT40 TDP1 no CPT: inconclusive; IL1B secr inh: -85*; HepG2 tox: -29%; S-ASM inh: -9%; TDP1 cell CPT: inconclusive

Results for COc1cccc(C(=O)NCCSc2c(C)[nH]c3ccccc23)c1OC ?
TGFb inhibitor: -7%; DT40 TDP1 no CPT: inconclusive; IL1B secr inh: -22; HepG2 tox: -18%; S-ASM inh: -7%; TDP1 cell CPT: inconclusive

Results for COc1ccc(CC2(CO)CCN(Cc3nc(C(C)C)cs3)CC2)cc1 ?
TGFb inhibitor: -4%; DT40 TDP1 no CPT: inconclusive; IL1B secr inh: 14; HepG2 tox: -4%; S-ASM inh: -3%; TDP1 cell CPT: 15%

Results for Cc1cccc(NC(=O)CNC(=O)c2ccc3nc[nH]c3c2)c1C ?
TGFb inhibitor: 22%; DT40 TDP1 no CPT: -3%; IL1B secr inh: 2; HepG2 tox: 2%; TDP1 cell CPT: 11%

What do the screens show for `CC(C)C(NS(=O)(=O)c1ccc2c(c1)oc(=O)n2C)C(=O)NCCc1ccccc1` (stereo unspecified)?
TGFb inhibitor: -7%; DT40 TDP1 no CPT: -5%; HepG2 tox: -5%; TDP1 cell CPT: -11%

What do the screens show for `COCCN(CC(=O)Nc1cccc(C)c1C)C(=O)Cn1cnc2ccccc2c1=O`?
TGFb inhibitor: 6%; DT40 TDP1 no CPT: 13%; IL1B secr inh: -4; HepG2 tox: 0%; TDP1 cell CPT: 4%

How did COc1ccc(NC(=O)Cn2c(=O)n(-c3cc(C)cc(C)c3)c(=O)c3oc4ccccc4c32)cc1OC do in these assays?
TGFb inhibitor: 13%; DT40 TDP1 no CPT: 8.2µM*; HepG2 tox: -13%; TDP1 cell CPT: 8.2µM*

Results for O=C(Nc1cccc(Cl)c1Cl)c1ccncc1 ?
TGFb inhibitor: -2%; DT40 TDP1 no CPT: -10%; IL1B secr inh: -51*; HepG2 tox: -13%; S-ASM inh: -2%; TDP1 cell CPT: -11%

Results for COc1cccc(N2CCN(c3ncc4c(n3)CCN(Cc3ccc(Br)cc3)C4)CC2)c1 ?
TGFb inhibitor: inconclusive; DT40 TDP1 no CPT: 9.2µM*; HepG2 tox: -24%; TDP1 cell CPT: 13µM*

Results for N#CCSc1nnc(COc2cccc3ccccc23)n1-c1ccccc1 ?
TGFb inhibitor: inconclusive; DT40 TDP1 no CPT: 21µM*; IL1B secr inh: -68*; HepG2 tox: -32%; S-ASM inh: -17%; TDP1 cell CPT: 16µM*

What do the screens show for `COc1ccc(Nc2ncnc3c2oc2ccccc23)cc1`?
TGFb inhibitor: -10%; DT40 TDP1 no CPT: -24%; IL1B secr inh: -11; HepG2 tox: -22%; S-ASM inh: -3%; TDP1 cell CPT: -14%

Results for COC(=O)c1scc(-c2ccc(C)cc2)c1S(=O)(=O)N1CCN(c2ccc(F)cc2)CC1 ?
TGFb inhibitor: inconclusive; DT40 TDP1 no CPT: 1.8µM*; HepG2 tox: -17%; TDP1 cell CPT: 8.2µM*

What do the screens show for `CCOc1cc(CNCCc2ccc(S(N)(=O)=O)cc2)cc(Cl)c1OCc1ccccc1`?
TGFb inhibitor: inconclusive; DT40 TDP1 no CPT: inconclusive; IL1B secr inh: -81*; HepG2 tox: -110%; S-ASM inh: -7%; TDP1 cell CPT: 13µM*

What do the screens show for `Cc1cc(-c2ccc(C)c(S(=O)(=O)NCc3ccc(Cl)cc3)c2)on1`?
TGFb inhibitor: inconclusive; DT40 TDP1 no CPT: inconclusive; HepG2 tox: -22%; TDP1 cell CPT: -12%

Results for Cc1ccc(NC(=O)CCNS(=O)(=O)c2ccc3c(c2)CCN3C(=O)C2CC2)c(Cl)c1 ?
TGFb inhibitor: -10%; DT40 TDP1 no CPT: 4.1µM*; HepG2 tox: -26%; TDP1 cell CPT: 5.2µM*

Results for O=C(NCc1ccccc1)c1cc(C2CCCCN2C(=O)CCCc2ccccc2)on1 (stereo unspecified) ?
TGFb inhibitor: 0%; DT40 TDP1 no CPT: inconclusive; IL1B secr inh: -15; HepG2 tox: -13%; TDP1 cell CPT: -24%

How did c1cc2c(c(CC3CO3)c1CC1CO1)OCCOCCOCCOCCO2 (stereo unspecified) do in these assays?
TGFb inhibitor: -15%; DT40 TDP1 no CPT: 2.3µM*; IL1B secr inh: 6; HepG2 tox: -17%; TDP1 cell CPT: 2.1µM*

How did Cc1ccc(N2CCN(c3nc4ccc(C)cc4n4nnnc34)CC2)c(C)c1 do in these assays?
TGFb inhibitor: 28%; DT40 TDP1 no CPT: inconclusive; HepG2 tox: 2%; TDP1 cell CPT: -27%

How did CC(=O)c1cccc(-c2ccnc3c2CC(C(=O)NCc2ccco2)O3)c1 (stereo unspecified) do in these assays?
TGFb inhibitor: 9%; DT40 TDP1 no CPT: 0.82µM*; IL1B secr inh: 53; HepG2 tox: -31%; TDP1 cell CPT: 0.82µM*

What do the screens show for `CC(=O)Nc1ccc(S(=O)(=O)N2CCC(NC(=O)C(Cc3cccc(F)c3)NC(C)=O)CC2)cc1` (stereo unspecified)?
TGFb inhibitor: 15%; DT40 TDP1 no CPT: 8%; IL1B secr inh: -6; HepG2 tox: -1%; S-ASM inh: 0%; TDP1 cell CPT: -28%

What do the screens show for `CCOC(=O)c1cccc(NS(=O)(=O)c2cc3[nH]c(=O)c(=O)[nH]c3cc2C)c1`?
TGFb inhibitor: -7%; DT40 TDP1 no CPT: 5%; HepG2 tox: -12%; TDP1 cell CPT: -3%
